PubChem BioAssay (NCI)
About 83,000 compounds went through this panel and 20% of them were active in at least one assay; those are over-represented in the sample as a whole.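 Results are percent growth after 48 hours of single-concentration exposure. 100 means growth as in untreated cells, lower positive values show inhibition; negative values down to -100 show cell death.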 Values without a mark were called inactive. The source made the active and inactive calls. How the source made its calls: active means growth percent below 10; inactive means the rest.

Columns and labels:
Assay in all cases: NCI-60 one-dose screen, 48 h (100 = growth as untreated, 0 = no growth, -100 = all killed)
Conditions in all cases: 10 µM unless noted
[1] = test system: HCT-15 colon
[2] = test system: SNB-75 CNS
[3] = test system: SNB-19 CNS
[4] = test system: U251 CNS
[5] = test system: PC-3 prostate
[6] = test system: SK-MEL-5 melanoma
[7] = test system: UACC-62 melanoma
[8] = test system: LOX IMVI melanoma
[9] = test system: SK-MEL-28 melanoma
[10] = test system: HT29 colon

| SMILES | growth [1] | growth [2] | growth [3] | growth [4] | growth [5] | growth [6] | growth [7] | growth [8] | growth [9] | growth [10] |
| --- | --- | --- | --- | --- | --- | --- | --- | --- | --- | --- |
| OC(COc1ccccc1Cl)CN1CCN(c2cccc(Cl)c2)CC1 (stereo not drawn) | 97.2% | 104% | 97.6% | 97.6% | 84.4% | 102% | 98.5% | 91.6% | 107% |  |
| C=C1C(=O)O[C@H]2[C@H]1CC/C(COC(=O)C(C)c1ccc(CC(C)C)cc1)=C\CC[C@@]1(C)O[C@@H]21 (stereo partly drawn) | -56.1% (active) | 56.6% | 64.1% | 1.42% (active) | 16.4% | 7.78% (active) | 6.52% (active) | -89.1% (active) | 5.16% (active) |  |
| Cc1cc2[nH]c(=O)c3c4ncccc4cn3c2cc1C | 5.25% (active) | 99.4% | 50.2% | 24.1% | 57.1% | 70% | -8.94% (active) | -83.3% (active) | 95.1% |  |
| COc1ccc(C2C(N)=NNC2c2cccc(O)c2)cc1 (stereo not drawn) | 102% | 84.7% | 81.3% | 93.6% | 95.6% | 101% | 91.2% | 97.7% | 108% |  |
| CCCCOc1ccc(/C=N/NC(N)=S)cc1 |  | 72.9% | 89.8% | 89.9% | 81% | 95.7% | 75.5% | 94.2% | 96.5% | 61.5% |
| CCN(CC)S(=O)(=O)c1ccc(NC(=O)CSc2nnc(C)n2-c2ccccc2)cc1 | 113% | 98.5% | 102% | 104% | 95.2% | 105% | 92.8% | 102% | 108% |  |
| O=c1c2cc(F)ccc2sc2c(NCCCNCCO)nc3ccccc3c12 | -9.91% (active) | 53.8% | 58.5% | 6.22% (active) | 25.2% | 70.5% | -39.4% (active) | -94.1% (active) | 28.1% |  |
| Cc1ccc(C(C)C)cc1C(=O)C[n+]1ccccc1 | 99.7% | 95% | 106% | 104% | 99.1% | 106% | 106% | 100% | 97.3% |  |
| CCn1cnc2c1c(=O)[nH]c(=O)n2CC1CCC(CNS(=O)(=O)c2ccc(OC3CCOCC3)c(F)c2)CC1 (stereo not drawn) | 86.6% | 7.93% (active) | 59% | 67.9% | 45.9% | 60.1% | 24.1% | 38.4% | 64.1% |  |
| CC([C@H]1CCC2C3CCC4C[C@@H](NC=O)CC[C@]4(C)C3CC[C@@]21C)N(C)C (stereo partly drawn) | -59.7% (active) | -1.26% (active) | 44.6% | 4.82% (active) | 5.08% (active) | -96.7% (active) | -51.3% (active) | -58.7% (active) | -94.2% (active) |  |
| CCOC(=O)C1=C(N)Oc2c(sc3c(C)cccc23)C1c1ccc(Cl)cc1 (stereo not drawn) | 15% | -9.45% (active) | 28.1% | 31.7% |  | 39.5% | 12.1% | 36.2% | 53.6% |  |
| NC1CCN(c2nc(Nc3cccc(C(F)(F)F)c3)c3c(=O)[nH]ccc3n2)CC1 | -80% (active) | -76.8% (active) | -14.3% (active) | -82.1% (active) | 19.3% | -96.2% (active) | -80.4% (active) | -94.2% (active) | -85.4% (active) |  |
| Cc1ccc(/C=C(\C#N)n2nc3cccc(F)c3n2)cc1 | 82.6% | 74.7% | 96.6% | 86.3% | 102% |  | 83.7% | 86.2% | 96.2% |  |
| CCOC(=O)Cn1c(=O)c2c(c3ccccc3n2C)n2nnc(-c3ccccc3)c12 | 112% | 94.2% | 104% | 107% | 103% | 98.4% | 102% | 91.1% | 107% |  |
| CCOC(=O)Nc1ccc(-c2nc(-c3cccc(OCCN4CCOCC4)c3)c(-c3ccnc(Br)c3)[nH]2)cc1 | 11% | 3.74% (active) | 50.6% | 26.5% | 26.2% | 38.1% | 32.9% | 14.1% | 30.6% |  |
| O=C(Nc1ccc(F)cc1F)c1cc(F)ccc1O | 12.4% | 10.6% | 10.7% | 10.6% | 13.5% | -59.1% (active) | -0.318% (active) | 9.88% (active) | 21.9% |  |
| CCOc1cccc(NC2=C(Br)C(=O)C(C)=C(C)C2=O)c1 | 98.6% | 56.3% | 94% | 97.3% | 73.8% | 89% | 81.5% | 26% | 104% |  |
| COC(=O)C(Cc1ccccc1)NC(=O)NC(=O)NC(=O)CI (stereo not drawn) | 12% | 98.9% | 126% | 101% | 87.6% | 89.7% | 6.21% (active) | -78.8% (active) | 51.8% |  |
| COc1ccc(-n2c(N)c(-c3nc4ccccc4[nH]3)cc(C#N)c2=O)cc1 | 89.4% | 60.5% | 78.9% | 103% | 85.4% | 90.9% | 102% | 98.2% | 100% |  |
| NC1=NC(c2cccc(Br)c2)c2sc3ccc(Cl)cc3c2N1 (stereo not drawn) |  | 75.6% | 97.3% | 103% | 88.7% | 96.5% | 84.5% | 98.8% | 118% | 104% |
| COc1cc(CCCO)c(OC)c(OC)c1OC | 110% | 86.9% | 96.1% | 101% | 106% | 109% | 94.8% | 98.1% | 109% |  |
| COc1ccc(C2CC(c3ccc(Nc4ccnc5cc(Cl)ccc45)cc3)=NN2C=O)cc1 (stereo not drawn) | 23.6% | 77.1% | 81.5% | 63.4% | 72.3% | 41.2% | 54.5% | 20% | 74.9% |  |
| CC(=O)N1CCN(c2ccc(OCC3CO[C@](Cn4ccnc4)(c4ccc(Cl)cc4Cl)O3)cc2)CC1 (stereo partly drawn) | 75% | 79.6% | 97.2% | 87.4% | 76.5% | 14.5% | 57.2% | 91.6% | 106% |  |
| Fc1cc2c(cc1Cl)N(c1ncnc3ccc(-c4cnc5cnccn45)cc13)CC2 | 99.1% | 69.2% | 86.2% | 91.1% | 81.9% | 95.3% | 80.5% | 91% | 97.1% |  |
| COc1cc(C(=O)c2cnc(-c3cccc4[nH]ccc34)[nH]2)cc(OC)c1OC | 17.8% | 30.5% | 40.3% | 20.2% | 22.4% | -23.6% (active) | 39.3% | 28.1% | 55.1% |  |
| O=[N+]([O-])c1ccccc1NCSc1ccc(Cl)cc1 | 89.7% | 87.3% | 103% | 85.8% | 56.2% | 99.9% | 89.2% | 52.7% | 107% |  |
| Cc1cc(=O)oc2cc(OC(=O)CN3CCN(C)CC3)ccc12 | 98.9% | 74.5% | 95.6% | 105% | 95.2% |  | 95.5% | 97.9% | 104% |  |
| COc1c(C2CC(=O)Nc3c2c(C)nn3-c2nc3ccccc3[nH]2)cc2c(c1OC)OCO2 (stereo not drawn) | 37.2% | 44.2% | 49.6% | 31.5% |  | 31.9% | 55.2% | 46.7% | 44.2% |  |
